From PubChem BioAssay (NCATS)
Results filed as inconclusive are left out. The source made the active and inactive calls. Unless noted, calls come from the whole dose curve; as a rule, active = well fitted curve in the direction sought with a large enough effect; inconclusive = small, poorly fitted or top-dose-only effect, or another doubt; inactive = no such curve, though single readings can be large; an effect the other way counts as inactive or inconclusive.

Experiments:
[1] = Confirmation and Secondary Assay for Modulators of Hemoglobin Beta Chain Splicing at IVS2 654 locus (AID 910); details: HeLa EGFP-654 splicing reporter, GFP fluorescence, 48 h; series mostly up to 46.1 µM;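 note: per-well total GFP intensity by laser scanning cytometry after 2-day treatment; % of control where 0% means no effect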
In short: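 HeLa cells stably carrying EGFP interrupted by mutant beta-globin IVS2-654 intron (CMV-driven) were treated with compound for 2 days at 37C; corrected splicing was scored as total peak GFP intensity per well (488 nm excitation, 500-520 nm emission).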

[2] = Confirmation and Secondary Assay for Modulators of Hemoglobin Beta Chain Splicing at IVS2 705 locus (AID 930); details: HeLa EGFP-705 splicing reporter, GFP fluorescence, 48 h; series mostly up to 46.1 µM;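 note: HeLa cells stably expressing the EGFP-705 splicing reporter; % of control where 0% means no effect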
In short: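 HeLa cells stably carrying EGFP interrupted by mutant beta-globin IVS2-705 intron (CMV-driven) were seeded at 500 cells/well, treated next day with compound for 2 days at 37C; corrected splicing restores EGFP, read as total peak GFP intensity per well.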

[3] = biological target: Cytochrome P450 3A4 (Homo sapiens) (UniProt P08684); assay: qHTS Assay for Inhibitors and Substrates of Cytochrome P450 3A4 (AID 884); details: recombinant CYP3A4, Luciferin-PPXE luminescence; series mostly up to 57.1 µM; note: % is set by controls: 0 for no effect and ±100 for the full control effect; nearly all actives have a fitted effect of over 50% in size
In short: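 20 nM human CYP3A4 with 25 uM Luciferin-PPXE (at KM) in 200 mM KPO4, preincubated 10 min with compound; NADPH regeneration started a 60 min RT reaction. Luciferin detected by luminescence, normalized to 57 uM ketoconazole as full inhibition.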

[4] = qHTS Assay for Identification of Small Molecule Antagonists for NFkB Signaling Pathway (AID 895; active = well fitted inhibition curve with a large enough effect in the signal ratio, with a control signal flat, not every such curve was filed as active; the % refers to the signal ratio; note: % is set by controls: 0 for no effect and ±100 for the full control effect); details: NFkB beta-lactamase reporter cells, FRET ratio 460/530; series mostly up to 38.3 µM
In short: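 NFkB-bla ME-180 cervical carcinoma cells with beta-lactamase reporter under NFkB response element; compounds added, then TNF alpha at 10 pM final (EC50), 5 h at 37 C. LiveBLAzer substrate 2 h, room temperature; emission 460/530 nm at 405 nm excitation.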

[5] = biological target: Cytochrome P450 2C19 (Homo sapiens) (UniProt P33261); assay: qHTS Assay for Inhibitors and Substrates of Cytochrome P450 2C19 (AID 899); details: recombinant CYP2C19, luciferin-H EGE luminescence; series mostly up to 57.1 µM; note: nearly all actives have a fitted effect of over 60% in size; note: potency is the fitted concentration of half-maximal effect
In short: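 NADPH-dependent conversion of Luciferin-H EGE (10uM, at KM) by 5nM enzyme in 50mM KPO4, 60 min at 37C following 10 min compound preincubation. Stopped with luciferin detection buffer; luminescence read after 20 min.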

[6] = qHTS Assay for Identification of Small Molecule Agonists for Hypoxia Response Element Signaling Pathway (AID 914; active = well fitted activation curve with a large enough effect in the signal ratio, with a control signal flat, not every such curve was filed as active; the % refers to the signal ratio; note: % of control where 0% means no effect); details: ME-180 HRE-bla reporter, beta-lactamase ratio, CoCl2, 17 h; activation: active compounds read high
In short: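 ME-180 cells carrying an HRE-driven beta-lactamase reporter were treated with compounds in a titration series plus an EC50 level of CoCl2 for 17 h at 37 degrees Celsius; CCF4 readout as the 460nm/530nm ratio gave AC50 values.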

[7] = biological target: Muscarinic acetylcholine receptor M1 (Rattus norvegicus) (UniProt P08482); assay: qHTS Assay for Antagonists of Acetylcholine Muscarinic M1 Receptor: Measurement of IP-One Response (AID 944); details: CHO-M1 cells, IP-One HTRF, antagonist mode; series mostly up to 46.1 µM; note: nearly all actives have a fitted effect of over 75% in size; note: potency is the fitted concentration of half-maximal effect
In short: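 M1-CHO (rat), 2000 cells/well, overnight recovery; cpd 10 min; carbachol EC80 (200 nM), 30 min, HEPES buffer + 50 mM LiCl pH 7.4; IP-One HTRF, Ex 337, Em 620/665 nm.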

[8] = biological target: Alpha-galactosidase (Coffea arabica) (UniProt Q42656); assay: Counterscreen for Glucocerebrosidase Inhibitors: qHTS Assay for Coffee Bean alpha-Galactosidase at pH 4.5 (AID 957); details: purified coffee bean alpha-galactosidase, fluorogenic substrate; series mostly up to 76.9 µM;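 note: plate controls were enzyme alone for no effect and no enzyme for full effect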
In short: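 Coffee bean alpha-galactosidase 2 nM, substrate 4-MU-alpha-Gal 80 uM, pH 4.5 citrate/Tween-20, 20 min RT. Cpd titration 0.7 nM–77 uM. Stop pH 10, fluorescence 365/440 nm; Hill-equation AC50.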

[9] = biological target: Alpha-galactosidase (Coffea arabica) (UniProt Q42656); assay: Counterscreen for Glucocerebrosidase Inhibitors: qHTS Assay for Coffee Bean alpha-Galactosidase at pH 5.9 (AID 998); details: coffee bean alpha-galactosidase enzyme assay; series mostly up to 76.9 µM;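 note: plate controls were uninhibited enzyme for no effect and no-enzyme basal signal for full effect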
In short: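 Green coffee bean enzyme (2 nM final) was incubated with compounds (0.7 nM–77 uM) and 4-methylumbelliferyl alpha-D-galactopyranoside (80 uM) in citrate buffer pH 5.9, 20 min at room temperature. High-pH stop; fluorescence 365/440 nm; AC50 from Hill fits.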

[10] = biological target: Cytochrome P450 2C9 (Homo sapiens) (UniProt P11712); assay: qHTS Assay for Inhibitors and Substrates of Cytochrome P450 2C9 (AID 883); details: recombinant CYP2C9, luciferin-H luminescence, 60 min; series mostly up to 57.1 µM; note: nearly all actives have a fitted effect of over 60% in size; note: potency is the fitted concentration of half-maximal effect
In short: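 A luminogenic readout tracked human CYP2C9 (10nM) converting deoxyluciferin (100uM, at KM) in 25mM KPO4 during 60 min at 37C with regenerated NADPH. Values normalized to 57uM sulphaphenazole as complete inhibition.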

[11] = biological target: Muscarinic acetylcholine receptor M1 (Rattus norvegicus) (UniProt P08482); assay: qHTS Assay for Antagonists of Acetylcholine Muscarinic M1 Receptor: Kinetic Measurement of Intracellular Calcium Response (AID 943); details: M1-expressing cells, kinetic intracellular calcium fluorescence; series mostly up to 35.3 µM;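 note: Fluo-4 calcium signal as peak divided by basal fluorescence over 4 min; nearly all actives have a fitted effect of over 75% in size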
In short: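 Rat M1-CHO cells, 2000/well, overnight → Fluo-4 no-wash dye with probenecid, 1 h 37C → compound 10 min, room temp → basal read 6 s → carbachol EC80 (100 nM) → 4 min kinetic read; peak/basal.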

[12] = biological target: DNA repair nuclease/redox regulator APEX1 (Homo sapiens) (UniProt P27695); assay: qHTS Validation Assay for Inhibitors of the Human Apurinic/apyrimidinic Endonuclease 1 (APE1) (AID 1705;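 note: TAMRA fluorescence gain over two minutes as APE1 cuts a quenched THF abasic duplex; % is set by controls: 0 for no effect and ±100 for the full control effect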); details: purified APE1 endonuclease activity, fluorescence, titration; series mostly up to 57.1 µM
In short: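 Activity read as rising fluorescence (598 nm emission, 525 nm excitation) from incision of a TAMRA/BHQ-2 duplex carrying a THF abasic site (50 nM). Compound and enzyme sat 15 min at RT before substrate start; signal change between first and third 60-s reads.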

[13] = Counterscreen for APE1 Inhibitors: Fluorescent Dye Displacement Validation Assay (AID 1707); details: fluorescent dye displacement from DNA; series mostly up to 57.1 µM;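 note: plate controls were ThO with dsDNA and no compound for no effect and ThO without dsDNA for full effect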
In short: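 Thiazole Orange displacement from dsDNA: 250 nM ThO with 50 nM TAMRA-labelled abasic-site (tetrahydrofuran) duplex in 50 mM Tris-HCl pH7.5, 50mM NaCl, 2 mM MgCl2, 0.01% Tween-20. Loss of endpoint fluorescence (ex 480 nm, em 540 nm) flags DNA binders.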

[14] = qHTS for differential inhibitors of proliferation of Plasmodium falciparum line Dd2 (AID 1882); details: Potency: Plasmodium falciparum Dd2 proliferation inhibition; series mostly up to 28.7 µM; note: nearly all actives have a fitted effect of over 65% in size; note: potency is the fitted concentration of half-maximal effect
In short: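 Dd2-infected erythrocytes (0.3% parasitemia, 2.5% hematocrit final) incubated with compound 72 h at 37 C, 5% CO2; lysed with saponin/Triton buffer containing SYBR Green I, incubated overnight in the dark, then read by fluorescence (485/535 nm). Normalized to 0.29 uM artemisinin and DMSO.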

[15] = qHTS for differential inhibitors of proliferation of Plasmodium falciparum line W2 (AID 1883); details: Potency: Plasmodium falciparum W2 proliferation inhibition; series mostly up to 28.7 µM;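 note: parasites grown with compound for 72 h before lysis and staining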; note: potency is the fitted concentration of half-maximal effect
[16] = biological target: Ferritin light chain (Equus caballus) (UniProt P02791); assay: qHTS Validation Assay for Identification of Novel General Anesthetics (AID 2323); details: horse apoferritin, anesthetic-site fluorescent probe displacement; series mostly up to 76.9 µM; note: % is set by controls: 0 for no effect and ±100 for the full control effect
In short: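 Competitive displacement of the profluorescent anesthetic 1-AMA (50% saturated, PBS) from 10 uM apoferritin, 10 min, room temperature. Activity is normalized 380/535 nm fluorescence; concentration-response fitted with a four-parameter Hill equation.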

[17] = biological target: ATP-dependent DNA helicase Q1 (Homo sapiens) (UniProt P46063); assay: qHTS Validation Assay for Inhibitors of RecQ-Like Dna Helicase 1 (RECQ1) (AID 2353); details: recombinant RECQ1 helicase DNA unwinding assay; series mostly up to 25.6 µM;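 note: plate controls were DMSO vehicle for no effect and enzyme-free control for full effect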
In short: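 50 nM RECQ1T1 preincubated 15 min with compound in Tris pH 8.0 buffer with MgCl2, DTT, Tween-20 and 2.5 ug/ml poly(dI-dC); started with 200 nM TAMRA/BHQ-2 forked duplex and 2 mM ATP. Unwinding read as fluorescence (525/598 nm), two reads 2 h apart.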

[18] = Validation screen for inhibitors of Lassa infection (AID 463096; calls by dose curve; note: % is set by controls: 0 for no effect and ±100 for the full control effect); details: Lassa virus infection, cell-based; series mostly up to 46.1 µM
[19] = biological target: Transient receptor potential cation channel subfamily V member 1 (Homo sapiens) (UniProt Q8NER1); assay: HTS Assay for Compounds that Act as Enhancers of the Vanilloid Receptor 1 (AID 488979); details: TRPV1-expressing cells, enhancer of channel activity; series mostly up to 41.7 µM; note: 0% is about no effect
In short: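 TRPV1-expressing cells loaded with Fluo-8 calcium dye; compounds added and calcium influx read kinetically for 3 min (agonist phase), then capsaicin at EC20 added and read 2 min more for enhancement. Fluorescence ex 480/em 520 nm.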

[20] = biological target: Thyrotropin-releasing hormone receptor (Homo sapiens) (UniProt P34981); assay: qHTS for Small Molecule Agonists and Allosteric Enhancers of Human TRH Receptor: Validation Screen for Agonists (AID 493127;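 active = calcium activation more than 3 SD above the typical response in the agonist read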;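 note: intracellular calcium rise by fluo-8 fluorescence before TRH EC20 addition; 0% is about no effect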); details: TRH receptor agonist cell assay; at 2 µM; active compounds read high
In short: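 Cells 2000/well, 10% FCS, 18 h 33.5C/5% CO2 → fluo-8 Ca dye, RT 30 min–1.5 h → FDSS baseline 10 × 1 s → compound added → 230 cycles (1 s/cycle) agonist mode. TRH controls.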

Chain of Alpha-galactosidase (Coffea arabica) (Q42656 whole entry, looked up): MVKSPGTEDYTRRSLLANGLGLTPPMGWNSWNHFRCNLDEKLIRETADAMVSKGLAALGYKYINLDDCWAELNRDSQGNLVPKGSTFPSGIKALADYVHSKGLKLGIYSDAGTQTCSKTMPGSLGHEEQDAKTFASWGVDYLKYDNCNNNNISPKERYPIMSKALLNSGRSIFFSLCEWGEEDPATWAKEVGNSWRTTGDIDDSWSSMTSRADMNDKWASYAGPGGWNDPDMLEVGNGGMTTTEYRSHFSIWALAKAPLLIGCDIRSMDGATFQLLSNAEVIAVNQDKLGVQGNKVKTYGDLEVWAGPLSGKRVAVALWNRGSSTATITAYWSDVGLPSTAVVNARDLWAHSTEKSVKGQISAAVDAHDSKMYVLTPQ
Chain of Ferritin light chain (Equus caballus) (P02791 2-175 limits assumed): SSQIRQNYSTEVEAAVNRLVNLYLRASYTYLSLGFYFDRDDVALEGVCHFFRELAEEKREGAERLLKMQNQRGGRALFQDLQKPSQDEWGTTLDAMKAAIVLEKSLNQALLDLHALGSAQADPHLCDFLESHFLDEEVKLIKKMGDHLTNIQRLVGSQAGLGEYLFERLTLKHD
Chain of Muscarinic acetylcholine receptor M1 (Rattus norvegicus) (P08482 whole entry, looked up): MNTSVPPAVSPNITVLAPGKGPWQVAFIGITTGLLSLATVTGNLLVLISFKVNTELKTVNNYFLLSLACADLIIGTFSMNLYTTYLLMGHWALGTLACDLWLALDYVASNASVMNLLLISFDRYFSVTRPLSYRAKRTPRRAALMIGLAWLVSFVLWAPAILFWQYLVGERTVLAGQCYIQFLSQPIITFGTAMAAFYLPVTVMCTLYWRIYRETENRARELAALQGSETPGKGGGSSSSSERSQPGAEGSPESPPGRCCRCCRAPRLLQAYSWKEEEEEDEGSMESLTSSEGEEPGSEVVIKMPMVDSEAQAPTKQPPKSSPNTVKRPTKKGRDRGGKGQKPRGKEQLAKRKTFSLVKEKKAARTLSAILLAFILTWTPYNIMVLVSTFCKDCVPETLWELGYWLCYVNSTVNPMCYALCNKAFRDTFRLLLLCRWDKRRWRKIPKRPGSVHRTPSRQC
Chain of Cytochrome P450 2C19 (Homo sapiens) (P33261 whole entry, looked up): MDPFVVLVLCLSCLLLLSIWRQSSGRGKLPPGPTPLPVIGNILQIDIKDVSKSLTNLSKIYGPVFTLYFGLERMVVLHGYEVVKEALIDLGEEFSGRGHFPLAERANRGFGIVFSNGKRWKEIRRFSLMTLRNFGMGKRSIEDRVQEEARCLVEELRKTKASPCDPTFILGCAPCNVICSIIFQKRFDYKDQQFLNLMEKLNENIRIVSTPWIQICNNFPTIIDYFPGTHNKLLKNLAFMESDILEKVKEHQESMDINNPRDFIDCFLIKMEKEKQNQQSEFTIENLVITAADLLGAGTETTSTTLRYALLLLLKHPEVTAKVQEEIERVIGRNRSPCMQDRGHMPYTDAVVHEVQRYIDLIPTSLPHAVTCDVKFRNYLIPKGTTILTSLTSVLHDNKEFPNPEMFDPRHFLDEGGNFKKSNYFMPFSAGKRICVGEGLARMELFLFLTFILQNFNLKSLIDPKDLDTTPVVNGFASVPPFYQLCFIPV
Chain of Thyrotropin-releasing hormone receptor (Homo sapiens) (P34981 whole entry, looked up): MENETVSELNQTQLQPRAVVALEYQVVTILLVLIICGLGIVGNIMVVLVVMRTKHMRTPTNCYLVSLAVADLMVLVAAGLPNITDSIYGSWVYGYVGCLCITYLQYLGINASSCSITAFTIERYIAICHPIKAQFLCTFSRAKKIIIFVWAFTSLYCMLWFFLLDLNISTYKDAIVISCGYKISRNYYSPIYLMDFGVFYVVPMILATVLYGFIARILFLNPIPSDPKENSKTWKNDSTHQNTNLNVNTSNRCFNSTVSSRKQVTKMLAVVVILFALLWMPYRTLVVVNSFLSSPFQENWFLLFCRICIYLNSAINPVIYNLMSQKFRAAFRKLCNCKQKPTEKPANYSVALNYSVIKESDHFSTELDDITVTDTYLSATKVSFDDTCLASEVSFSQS
Chain of ATP-dependent DNA helicase Q1 (Homo sapiens) (P46063 whole entry, looked up): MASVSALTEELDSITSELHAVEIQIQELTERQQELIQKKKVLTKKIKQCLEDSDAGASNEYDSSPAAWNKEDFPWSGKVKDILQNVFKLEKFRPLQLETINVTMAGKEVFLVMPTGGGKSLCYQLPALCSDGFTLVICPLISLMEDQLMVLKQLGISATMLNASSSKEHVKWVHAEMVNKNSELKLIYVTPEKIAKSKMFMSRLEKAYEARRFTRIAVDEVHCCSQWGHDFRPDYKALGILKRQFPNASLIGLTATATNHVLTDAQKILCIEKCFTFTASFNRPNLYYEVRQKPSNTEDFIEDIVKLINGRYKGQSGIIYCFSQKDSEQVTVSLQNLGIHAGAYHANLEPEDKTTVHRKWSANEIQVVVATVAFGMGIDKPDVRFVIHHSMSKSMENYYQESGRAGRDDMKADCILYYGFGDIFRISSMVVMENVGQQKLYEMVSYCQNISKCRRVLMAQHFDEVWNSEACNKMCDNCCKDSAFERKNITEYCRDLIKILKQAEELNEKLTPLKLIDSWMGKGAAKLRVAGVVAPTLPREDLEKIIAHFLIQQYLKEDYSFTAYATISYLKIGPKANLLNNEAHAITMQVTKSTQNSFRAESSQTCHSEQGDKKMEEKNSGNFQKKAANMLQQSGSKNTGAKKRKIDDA
Chain of Transient receptor potential cation channel subfamily V member 1 (Homo sapiens) (Q8NER1 whole entry, looked up): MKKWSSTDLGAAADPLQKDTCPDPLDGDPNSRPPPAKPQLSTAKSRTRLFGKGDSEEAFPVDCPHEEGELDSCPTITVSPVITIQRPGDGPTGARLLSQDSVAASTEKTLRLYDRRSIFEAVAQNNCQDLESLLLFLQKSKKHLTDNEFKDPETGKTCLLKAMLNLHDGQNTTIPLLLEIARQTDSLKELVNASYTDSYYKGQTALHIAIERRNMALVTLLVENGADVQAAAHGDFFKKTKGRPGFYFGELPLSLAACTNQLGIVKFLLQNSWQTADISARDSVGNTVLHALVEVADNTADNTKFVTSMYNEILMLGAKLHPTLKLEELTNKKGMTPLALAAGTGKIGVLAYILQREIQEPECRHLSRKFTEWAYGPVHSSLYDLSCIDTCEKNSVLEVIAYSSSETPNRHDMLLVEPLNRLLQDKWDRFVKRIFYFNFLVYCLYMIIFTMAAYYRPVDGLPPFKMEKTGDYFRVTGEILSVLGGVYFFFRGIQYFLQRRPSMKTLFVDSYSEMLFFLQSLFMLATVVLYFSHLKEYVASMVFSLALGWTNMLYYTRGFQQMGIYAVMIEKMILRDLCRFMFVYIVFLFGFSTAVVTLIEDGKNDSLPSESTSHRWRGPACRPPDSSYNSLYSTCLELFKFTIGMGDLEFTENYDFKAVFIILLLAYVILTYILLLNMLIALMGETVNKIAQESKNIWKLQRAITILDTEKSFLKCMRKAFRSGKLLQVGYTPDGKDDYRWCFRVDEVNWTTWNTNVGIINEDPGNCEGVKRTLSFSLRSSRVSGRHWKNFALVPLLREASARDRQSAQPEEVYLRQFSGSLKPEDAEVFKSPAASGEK
Chain of Cytochrome P450 3A4 (Homo sapiens) (P08684 whole entry, looked up): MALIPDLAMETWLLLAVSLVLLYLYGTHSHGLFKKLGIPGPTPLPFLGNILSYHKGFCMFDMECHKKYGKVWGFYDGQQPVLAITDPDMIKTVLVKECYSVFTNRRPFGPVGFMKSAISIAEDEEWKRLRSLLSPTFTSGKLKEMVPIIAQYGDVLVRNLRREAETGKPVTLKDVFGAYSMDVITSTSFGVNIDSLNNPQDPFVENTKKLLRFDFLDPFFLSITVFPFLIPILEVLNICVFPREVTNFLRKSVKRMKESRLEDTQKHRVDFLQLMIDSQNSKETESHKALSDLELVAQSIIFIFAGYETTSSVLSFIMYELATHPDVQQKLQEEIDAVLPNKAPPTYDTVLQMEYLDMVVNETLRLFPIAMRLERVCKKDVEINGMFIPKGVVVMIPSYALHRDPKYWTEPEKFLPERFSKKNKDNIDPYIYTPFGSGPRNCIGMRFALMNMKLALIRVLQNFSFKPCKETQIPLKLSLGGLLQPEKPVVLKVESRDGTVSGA
Chain of DNA repair nuclease/redox regulator APEX1 (Homo sapiens) (P27695 whole entry, looked up): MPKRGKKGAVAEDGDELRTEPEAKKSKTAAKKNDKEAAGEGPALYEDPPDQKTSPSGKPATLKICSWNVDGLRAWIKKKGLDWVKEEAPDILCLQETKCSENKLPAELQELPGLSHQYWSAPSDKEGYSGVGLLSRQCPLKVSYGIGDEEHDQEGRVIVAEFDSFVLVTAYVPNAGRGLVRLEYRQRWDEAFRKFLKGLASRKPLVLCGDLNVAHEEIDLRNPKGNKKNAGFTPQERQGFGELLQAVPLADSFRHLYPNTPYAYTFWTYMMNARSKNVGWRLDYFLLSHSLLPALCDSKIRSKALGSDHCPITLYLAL
Chain of Cytochrome P450 2C9 (Homo sapiens) (P11712 whole entry, looked up): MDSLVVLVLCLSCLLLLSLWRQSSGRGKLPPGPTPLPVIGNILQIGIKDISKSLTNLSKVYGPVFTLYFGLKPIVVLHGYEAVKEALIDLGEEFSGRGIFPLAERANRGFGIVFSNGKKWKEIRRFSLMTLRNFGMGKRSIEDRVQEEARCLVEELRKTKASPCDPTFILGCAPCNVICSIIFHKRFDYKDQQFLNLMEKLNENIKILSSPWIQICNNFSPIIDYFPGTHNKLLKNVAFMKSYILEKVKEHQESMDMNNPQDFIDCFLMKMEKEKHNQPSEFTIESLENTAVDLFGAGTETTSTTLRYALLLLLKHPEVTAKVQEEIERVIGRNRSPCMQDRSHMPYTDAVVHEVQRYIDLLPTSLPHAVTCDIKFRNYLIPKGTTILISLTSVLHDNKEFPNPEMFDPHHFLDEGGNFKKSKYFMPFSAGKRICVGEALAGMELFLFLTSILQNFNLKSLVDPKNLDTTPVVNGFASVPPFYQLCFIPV

Cc1ccc(C[N+](C)(C)C)o1
inactive: Potency [1] | outcome [2]

c1cncc(C2CCCCN2)c1 (stereo not given)
inactive: Potency [3] | Potency [1] | outcome [2]

Cc1o[nH]c(=O)c1C[C@H](N)C(=O)O
inactive: Potency [4] | activation [6] 7.13% | Potency [7] | outcome [8] | outcome [9]
active: Potency [5] 2.51 µM

CCN1C[C@]2(C)CC[C@H](O)[C@@]34C5C[C@@H]6[C@@H](OC)C[C@@](O)(C5[C@H]6O)[C@@H](CC23)[C@@H]14 (stereo not given in full)
inactive: Potency [3]

N[C@H](CP(=O)(O)O)C(=O)O
inactive: Potency [10] | Potency [5] | Potency [11] | Potency [7] | outcome [8] | outcome [9]

N[C@H](CCP(=O)(O)O)C(=O)O
inactive: Potency [4] | Potency [11] | Potency [7] | outcome [8] | outcome [9]

C[C@@H](Cc1ccc(OCC(=O)O)cc1)NC[C@H](O)c1cccc(Cl)c1
active: Potency [10] 6.31 µM | Potency [5] 5.01 µM | Potency [7] 14.1 µM
inactive: outcome [8] | outcome [9]

c1ccc2c(c1)OC[C@@H](C1=NCCN1)O2
active: Potency [5] 7.94 µM
inactive: Potency [11] | Potency [7] | outcome [8] | outcome [9]

COc1ccc(-n2nc(C(F)(F)F)cc2-c2ccc(Cl)cc2)cc1
active: Potency [5] 7.94 µM | Potency [15] 10 µM
inactive: Potency [4] | outcome [8] | outcome [9] | Potency [12] | Potency [13] | Potency [14] | outcome [16] | Potency [17] | Potency [18] | outcome [19] | activation [20] -9.62%

CC(C)(C)c1o[nH]c(=O)c1C[C@H](N)C(=O)O
inactive: Potency [11] | Potency [7] | outcome [8] | outcome [9]

N#CC(C#N)=Cc1ccc([N+](=O)[O-])c(O)c1
inactive: Potency [4] | Potency [11] | Potency [7] | outcome [8] | outcome [9] | Potency [12] | Potency [13] | Potency [14] | Potency [15] | outcome [16] | Potency [17] | Potency [18] | outcome [19] | activation [20] -0.188%

CN1CCc2cc(O)cc3c2C1Cc1ccc(O)c(O)c1-3 (stereo not given)
inactive: Potency [12] | Potency [13] | outcome [16] | Potency [17] | Potency [18] | outcome [19] | activation [20] 1.44%
active: Potency [14] 8.91 µM | Potency [15] 6.31 µM

N[C@@]1(C(=O)O)CC[C@H](C(=O)O)C1
inactive: Potency [3] | Potency [5] | Potency [11] | Potency [7] | outcome [8] | outcome [9]

COc1ccc(C[C@H]2NC[C@H](O)[C@@H]2OC(C)=O)cc1
active: Potency [5] 3.16 µM
